# According to paper PMC6212790, “How bacterial xenogeneic silencer rok distinguishes foreign from self DNA in its resident genome”:
# In all, about 33,000 sequences were measured (“e-score”: median about -0.038, highest 2% from about 0.33 on). Only a selection was taken, and the highest values are over-represented in it overall.
# Biological target: T1, GST-Rok-C97-191 (Bacillus subtilis subsp. subtilis str. …, UniProt O34857 97-191)
# T1 sequence: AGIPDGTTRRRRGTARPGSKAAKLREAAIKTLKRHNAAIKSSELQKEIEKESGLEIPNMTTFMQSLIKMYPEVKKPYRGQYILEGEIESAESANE
# Assay: protein binding microarray; Rok is a gene silencer of Bacillus subtilis; high values mean tight binding
# Conditions: protein: recombinant; tags: GST (pTH5325, pDEST15-Magic modified); dsDNA, one strand shown
# In short: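 Every oligonucleotide joins a 25-mer constant primer to a 35-mer variable part drawn from a de Bruijn sequence of order 10, so each non-palindromic 8-mer appears at least 32 times and each palindromic 8-mer 16 times. The preference for every 8-mer is reported as a unitless, rank-based enrichment score (E-score). This score spans 0.5 for the most favored 8-mer to −0.5 for the most disfavored.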
row,Sequence,binding signal
1,GTTAACGA,0.0428 E-score
2,ATGCCCGA,-0.167 E-score
3,CCGTTGGA,-0.177 E-score
4,AAGTTCCA,-0.0431 E-score
5,AGAAATAC,0.311 E-score
6,GAATACTA,0.209 E-score
7,CCCAACTA,0.257 E-score
8,AACACAAA,0.135 E-score
9,AGAAGTAT,0.292 E-score
10,CCTACTTC,0.0914 E-score
11,CATATATA,0.353 E-score
12,CGACCAGC,-0.129 E-score
13,AATATACA,0.394 E-score
14,AACAATGA,0.0026 E-score
15,AACTACCG,0.41 E-score
16,CGAGTGCG,-0.0584 E-score
17,CAAGCCTG,-0.132 E-score
18,GCATAGAC,-0.0624 E-score
19,GTACTAAA,0.329 E-score
20,CAGTATAA,0.213 E-score
21,CGTTCCTA,0.0168 E-score
22,ATAGGTAG,0.358 E-score
23,AAGCTGCC,-0.171 E-score
24,ATATAGGG,-0.00212 E-score
25,ACTAAACT,0.244 E-score

row,Sequence,binding signal
1,ACATAGAC,0.0775 E-score
2,GTTGAATA,0.173 E-score
3,CGAGCCTA,-0.0633 E-score
4,AGTAGGTA,0.4 E-score
5,CGTTATCC,-0.0591 E-score
6,GTAATACA,0.258 E-score
7,CGGTAGAC,-0.0972 E-score
8,GTTCTACA,0.247 E-score
9,CTTGTGGC,-0.167 E-score
10,TCTGTCAA,-0.116 E-score
11,GCTACCAC,0.0411 E-score
12,CGTAGCCC,-0.128 E-score
13,CTGTACAA,0.0696 E-score
14,ATTCGCCC,-0.192 E-score
15,ACCCGCTA,0.0179 E-score
16,AACTACAG,0.327 E-score
17,AGCCGTTC,-0.05 E-score
18,GATAGACC,0.022 E-score
19,AATAGTCG,-0.0896 E-score
20,CCAAACTC,-0.0249 E-score
21,CTAGTATA,0.37 E-score
22,AAATGGTT,0.177 E-score
23,CTACTAGC,0.256 E-score
24,CAACGAAA,0.00998 E-score
25,CTTATTTC,0.221 E-score

row,Sequence,binding signal
1,ATTAATAA,0.234 E-score
2,CAAACTAC,0.446 E-score
3,CACGAAGC,-0.104 E-score
4,CACTACGA,0.123 E-score
5,CGTTCCGA,-0.149 E-score
6,GGAATGGA,-0.114 E-score
7,AATATCTG,0.2 E-score
8,GATGTACA,0.29 E-score
9,AAGTCTAG,0.0844 E-score
10,CTAGTTAC,0.38 E-score
11,CGCTTAGA,-0.0215 E-score
12,AATAATAC,0.335 E-score
13,GATTTATA,0.304 E-score
14,TAATTATA,0.386 E-score
15,TAAAGTCA,-0.0164 E-score
16,AGTTAAAC,0.0755 E-score
17,ATTTCTCA,0.126 E-score
18,AATGATGC,0.103 E-score
19,AAACAAGA,0.025 E-score
20,AGATATAC,0.221 E-score
21,AAATACTA,0.434 E-score
22,ATGTCCAC,-0.0386 E-score
23,CTCGCATC,-0.126 E-score
24,AGTACAAA,0.342 E-score
25,ATTTTACG,0.268 E-score

row,Sequence,binding signal
1,CCCGGTAG,-0.134 E-score
2,ACATCGAG,0.0748 E-score
3,ACTACCCG,0.0272 E-score
4,GTTCAGCA,0.0486 E-score
5,TGCCGAAA,-0.0675 E-score
6,CAAAAGGG,-0.177 E-score
7,TATAGACA,0.00807 E-score
8,ATAATTCG,0.213 E-score
9,CATAGTTA,0.275 E-score
10,GAATCGCA,-0.139 E-score
11,AAAAATAG,0.2 E-score
12,AGCTACAC,0.169 E-score
13,ATTGATAG,0.348 E-score
14,CACCTCGC,-0.148 E-score
15,ATATTCTC,0.327 E-score
16,ATAAACTC,0.173 E-score
17,AATACAGG,-0.0587 E-score
18,CTGGAGGA,-0.0909 E-score
19,CCAACTAA,0.16 E-score
20,AACTAGGT,0.318 E-score
21,CTGGGAAA,-0.136 E-score
22,AACAAATA,0.24 E-score
23,AAGGTAGT,0.33 E-score
24,CCAAACTA,0.376 E-score
25,CATGGAAC,-0.0493 E-score

row,Sequence,binding signal
1,ATGTAAAT,0.373 E-score
2,GTAAACAA,-0.0801 E-score
3,ATCTGTAA,0.106 E-score
4,AGCTAATA,0.366 E-score
5,GAGAACTA,0.242 E-score
6,AATGTAAT,0.398 E-score
7,ATTTTTAA,0.146 E-score
8,CCCACCTA,-0.0708 E-score
9,GACTCATA,-0.063 E-score
10,AAATAGTA,0.427 E-score
11,ATATCTAG,0.284 E-score
12,AGCTACCC,0.025 E-score
13,GTTTTCAA,-0.105 E-score
14,ACAAAACG,-0.11 E-score
15,TGTATACA,0.37 E-score
16,CGCTTCAC,-0.177 E-score
17,CATATAGC,0.127 E-score
18,ATCTATCG,0.313 E-score
19,CCTATCGA,0.117 E-score
20,AGAAACTA,0.377 E-score
21,ACATATTA,0.304 E-score
22,CAATAAGA,-0.045 E-score
23,CCAGTAGA,0.176 E-score
24,GCGTAGAC,-0.111 E-score
25,CAATAATA,0.312 E-score

row,Sequence,binding signal
1,GCAATCTA,0.307 E-score
2,ACGCTCAC,-0.0887 E-score
3,AGGGACCC,-0.173 E-score
4,GTTTTCTA,0.256 E-score
5,ACCTTGGC,-0.158 E-score
6,GAACTATA,0.29 E-score
7,CCGTAGCA,0.075 E-score
8,CACCTAAA,0.0109 E-score
9,ATAATGTG,0.167 E-score
10,GTCTACGA,-0.0769 E-score
11,AACTTATC,0.168 E-score
12,CTCTATAC,0.143 E-score
13,GGTACTAC,0.233 E-score
14,AATCTAGA,0.331 E-score
15,TACATATA,0.349 E-score
16,CTGAAGCA,-0.0795 E-score
17,CGTAGTTA,0.199 E-score
18,CTACTATC,0.344 E-score
19,ACCTCTTA,0.191 E-score
20,TCCGGAGA,-0.0285 E-score
21,AATTACTA,0.43 E-score
22,ATTTATAC,0.348 E-score
23,ATAGTTCA,0.265 E-score
24,AGTCAACT,0.173 E-score
25,AATTACAT,0.339 E-score

row,Sequence,binding signal
1,AAATAGCA,0.0458 E-score
2,AATAGTCA,0.186 E-score
3,GTAAACTA,0.364 E-score
4,GCTAGCCA,0.153 E-score
5,AATATACC,0.353 E-score
6,CATTGTGA,-0.101 E-score
7,AATGTACA,0.34 E-score
8,CTATGAGC,-0.0781 E-score
9,CAAATCTA,0.354 E-score
10,TGCCTGAA,-0.0885 E-score
11,AATCTATG,0.135 E-score
12,ATATGGTG,0.159 E-score
13,AGCGGACG,0.000189 E-score
14,CCTTACCA,-0.0792 E-score
15,TAGAAATA,0.416 E-score
16,CTTTTATC,0.0697 E-score
17,GCGACCCA,0.134 E-score
18,AAATACCA,0.286 E-score
19,ATATACTA,0.436 E-score
20,GAGCTGCC,0.0253 E-score
21,ACCGGTAA,0.192 E-score
22,CAGTTATA,0.187 E-score
23,GTTAGAAC,0.125 E-score
24,GAAATCTC,0.209 E-score
25,CATTCTAA,0.12 E-score
